Screening data: PubChem, National Center for Advancing Translational Sciences (NCATS)
BAZ2B inh: qHTS Assay for Inhibitors of BAZ2B | 4.4% of 360,000 active | Bromodomain adjacent to zinc finger domain protein 2B (Homo sapiens), Q9UIF8 | AlphaScreen BAZ2B-H3K14Ac peptide displacement | Potency, µM (series often up to 114 µM), inactives show at the highest dose activity change, negative = inhibition, usual class: inhibitors | AID 504333, 2011; also: % is scaled to controls: 0 for no effect and ±100 for the full control effect; nearly all actives have a fitted effect of over 60% in size
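Compounds, titrated to a top concentration of 110 uM, were incubated 30 min at room temperature with preformed BAZ2B/acetyl-K14 H3 peptide complex (50 nM each). Proximity signal was measured by AlphaScreen after 20 min with beads.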
L3MBTL1 inh: qHTS Assay for the Inhibitors of L3MBTL1 | Potency, µM (highest dose often 57.1 µM), for inactives: top-dose activity, negative = inhibition, most hits filed as inhibitors | Lethal(3)malignant brain tumor-like protein 1 (Homo sapiens), Q9Y468 | AlphaScreen L3MBTL1–H3K9me1 peptide binding | 0.66% of 230,000 active | AID 485360, 2010; also: % is scaled to controls: 0 for no effect and ±100 for the full control effect; nearly all actives have a fitted effect of over 60% in size
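Read-out is AlphaScreen signal from streptavidin donor and nickel chelate acceptor beads (10 ug/mL final each) bridging L3MBTL1 (50 nM) and biotinylated K9-monomethylated H3(1-15) peptide (75 nM), after 30 min compound exposure at room temperature.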
HP1b binding inh: HTS for Inhibitors of HP1-beta Chromodomain Interactions with Methylated Histone Tails; Chromobox protein homolog 1 (Homo sapiens), P83916; AlphaScreen HP1-beta / biotin-H3K9me3 peptide binding; Potency, µM (doses to about 114 µM), inactives show top-dose activity change, negative = inhibition, hits mostly inhibitors; 0.56% of 390,000 active; AID 540317, 2011; also: nearly all actives have a fitted effect of over 70% in size
Target sequence (P83916 whole entry, looked up): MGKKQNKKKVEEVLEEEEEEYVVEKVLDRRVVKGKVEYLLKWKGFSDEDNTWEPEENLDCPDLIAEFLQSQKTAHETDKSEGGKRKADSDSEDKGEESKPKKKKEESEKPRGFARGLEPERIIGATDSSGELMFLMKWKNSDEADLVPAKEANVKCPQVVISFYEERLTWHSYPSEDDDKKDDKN
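Compound inhibition of the preformed complex between 50 nM HP1-beta and 50 nM biotinylated H3K9me3 peptide was read by AlphaScreen. Buffer was PBS pH 7.4 with 0.01% Tween-20. Incubations ran 30 min at room temperature, with 10 ug/mL donor/acceptor beads.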
JMJD2A Tudor inh: qHTS Assay for Inhibitors of JMJD2A-Tudor Domain. Lysine-specific demethylase 4A (Homo sapiens), O75164. AlphaScreen JMJD2A-Tudor / H3K4me3 peptide binding. Potency, µM (top dose mostly 114 µM), for inactives: top-dose activity change, negative = inhibition, usual class: inhibitors. 4.4% of 390,000 active. AID 504339, 2011; also: % is scaled to controls: 0 for no effect and ±100 for the full control effect; nearly all actives have a fitted effect of over 50% in size
G9a block: qHTS Assay for Inhibitors of Histone Lysine Methyltransferase G9a. G9a H3K9 monomethylation, AlphaScreen, 2 h. 8.8% of 350,000 active. Potency, µM (doses to about 102 µM), without a hit: at the highest dose activity, negative = inhibition, actives largely listed as inhibitors. AID 504332, 2011; also: % is scaled to controls: 0 for no effect and ±100 for the full control effect; nearly all actives have a fitted effect of over 75% in size
Target sequence (Q96KQ7 913-1193 limits assumed): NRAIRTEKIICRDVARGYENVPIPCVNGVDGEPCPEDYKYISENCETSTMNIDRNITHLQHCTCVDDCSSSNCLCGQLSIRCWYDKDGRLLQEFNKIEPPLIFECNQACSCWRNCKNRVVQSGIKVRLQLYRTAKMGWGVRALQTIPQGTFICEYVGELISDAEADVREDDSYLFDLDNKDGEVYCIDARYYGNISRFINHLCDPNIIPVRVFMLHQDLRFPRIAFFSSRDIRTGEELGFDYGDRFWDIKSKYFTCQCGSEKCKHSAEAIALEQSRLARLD
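Step 1: enzyme (final 20 nM) with compound, 15 min RT. Step 2: substrate peptide 500 nM and SAM 20 uM, 2 h RT. Step 3: anti-H3K9me1 antibody and AlphaScreen beads, 10 min, then plate read.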
* hit, by the source's call; ? = inconclusive; / = not tested or not shown; ! = repeats disagree; [ ] = dose if it differs, or a comment. An excerpt weighted towards active compounds, which were near 11% of everything screened. Calls follow the shape of the dose curve; as a rule, active = well fitted inhibition curve with a large enough effect; inconclusive = small, poorly fitted or top-dose-only effect; inactive = no such curve, though single readings can be large or run the other way. Potency is read from the fitted curve at half-maximal effect.

SMILES	BAZ2B inh	L3MBTL1 inh	HP1b binding inh	JMJD2A Tudor inh	G9a block
Cc1ncc(CO)c(/C=N/NC(=O)c2cc3c(s2)CCCC3)c1O	50µM*	?	15%	56µM*	11%[12.7 µM]
Cc1ccc(CN2CCNC(=O)C2CC(=O)O)o1 (centres undefined)	11%	6%	46%	-14%	50µM*
CCc1c(C)sc2c1CCN(Cc1ccccc1F)C2c1ccccc1 (centres undefined)	-27%	/	?	-34%	?
Cc1ccccc1OCC(=O)N(Cc1ccc(N(C)C)cc1)C1CCS(=O)(=O)C1 (centres undefined)	-46%	-2%	-14%	?	32µM*
C=CCOc1ccccc1CN1CCCCCC1	?	1%	?	1.4µM*	/
CC(=O)Nc1ccc(NC(=O)c2ccc(CN3CCc4ccccc4C3)cc2)cc1	-23%	0%	9%	-8%	12%
CCn1c(SCC(=O)N(C)CC(=O)Nc2cccc(OC)c2)nnc1-c1ccco1	-1%	3%	11%	-15%	-30%
O=C(CSc1nc2c([nH]c3ccccc32)c(=O)n1-c1ccccc1)N1CCCC1	?	/	13%[57 µM]	-15%	-4%[59 µM]
COc1cc(S(=O)(=O)N(Cc2ccc(C)cc2)Cc2ccco2)ccc1-n1cnnn1	-13%	/	14%	-16%	-3%
COc1ccc(OCCCn2c(CCNC(=O)C3CCCCC3)nc3ccccc32)cc1	/	/	26%[57 µM]	-13%[57.1 µM]	/
Cc1ccc(C(=O)CSc2nc(N)cc(=O)[nH]2)cc1C	2%	-5%	24%	-24%	19%
COc1ccc2[nH]c3c(c2c1)CCN1C(=O)C(CC(=O)NCCC2=CCCCC2)C[C@H](C(=O)N2CCOCC2)[C@@]31C (some centres undefined)	/	-2%	3%	?	/
CCc1ccccc1NC(=O)CN1C(=O)COc2ccc(S(=O)(=O)Nc3ccccc3)cc21	-9%	/	4%	-17%	-29%[59 µM]
Cc1cc(C)nc(NS(=O)(=O)c2ccc(NC(=O)C3(c4ccccc4)CCCC3)cc2)n1	0%	7%	10%	-20%	56µM*
COC(=O)N/N=C/c1cc(Br)ccc1O	5%	-8%	41%	-17%	-36%
CCC(C(=O)Nc1ccc(S(=O)(=O)N2CCN(C)CC2)cc1)c1ccccc1 (centres undefined)	/	/	15%	-20%	/
O=S(=O)(O)c1ccc(SCc2ccccc2)nc1	/	/	24%	89µM*	/
CCN(C(=O)CSc1nnc(NCCOC)s1)c1c(N)n(Cc2ccccc2)c(=O)[nH]c1=O	/	/	45%	-10%	/
CN(C)NC(=S)Nc1cccc(C(F)(F)F)c1	0%	7%	28%	7%	/
CCOc1ccc(-n2cc(-c3ccccc3)c3c(NCCc4ccccc4)ncnc32)cc1	?	/	33%	-28%	-9%[59 µM]
Cc1ccc(NC2c3ncccc3C(=O)N2c2ccccc2C)cc1C (centres undefined)	20µM*	?	-25%	11µM*	?
Cc1ccc(C(=O)Cn2c3c(sc2=N)CCCC3)cc1	/	/	/	/	-41%[59 µM]
Cc1ccc(NC(=O)CC2OC(=O)c3ccccc32)cc1S(=O)(=O)N1CCCCCC1 (centres undefined)	0%	-4%	27%	-16%	?
O=S(=O)(O)c1ccc(N=NNc2ccc(Br)cc2)cc1	-20%	/	8%	-20%	25µM*
CCOc1ccc(/C=C/C(=O)Nc2ccc(N3CCOCC3)cc2)cc1	-3%	-2%	-9%	25µM*	/
SMILES	BAZ2B inh	L3MBTL1 inh	HP1b binding inh	JMJD2A Tudor inh	G9a block
CCOC(=O)c1c(-c2ccc(-c3ccccc3)cc2)csc1NC(=O)CCN1CCOCC1	-32%	-1%	-14%	?	?
OC(CNCC(c1ccc(Cl)cc1Cl)c1c[nH]c2ccccc12)c1ccccc1 (centres undefined)	?	-8%	?	35µM*	50µM*
C=CCn1c(C)cc(-c2csc(NCC)n2)c1C	40µM*	/	?	50µM*	16µM*
CCOc1ccccc1N1CC(C(=O)N2CCc3ccccc32)CC1=O (centres undefined)	-22%[57.1 µM]	2%	23%	1%	65%[59 µM]
CCN(C(=O)C1CCN(S(=O)(=O)c2ccc3c(c2)CCCN3C(=O)C2CCC2)CC1)c1cccc(C)c1	-11%	/	4%[57 µM]	-30%	-8%[59 µM]
CCOC(=O)c1ccccc1NC(=O)c1nn(C)c2c1COc1ccccc1-2	24%	/	40%	6%	14%[59 µM]
O=C(C1CCN(CCCc2ccccc2)CC1)N(CCc1ccccc1)Cc1ccccc1	?	-6%	?	1.1µM*	14µM*
Oc1ccc(Br)cc1/C=N/n1c(COc2ccccc2)n[nH]c1=S	-9%	/	?	?	28µM*
Cc1ccc(S(=O)(=O)C(C#N)c2nc3ccccc3nc2N2CCCCC2)cc1 (centres undefined)	6%	-2%	/	/	45µM*
Cc1ccc(NC(=O)CSC2=C(C#N)C(c3ccco3)CC(=O)N2)cc1 (centres undefined)	?	/	24%	-14%	-15%
O=C(NCc1ccc2c(c1)OCO2)C(C(=O)c1ccccc1)n1cc(Cl)ccc1=O (centres undefined)	-5%	0%	34%	-7%	50µM*
CCN(CC)c1ccc(Nc2nc(Cl)ncc2Br)cc1	35µM*	/	?	28µM*	10µM*
O=[N+]([O-])c1cccc(S(=O)(=O)NCCCn2ccnc2)c1	50µM*	-1%	1%	-23%	25%[59 µM]
FC(F)(F)c1cccc(Cn2c3[n+](c4ccc(C(F)(F)F)cc42)CCCCC3)c1	-22%	/	18%	-16%	22µM*
O=C(NCCSCc1ccccc1Cl)C1CCN(S(=O)(=O)Cc2ccccc2)CC1	-5%	/	36%	-35%	?
O=C(/C=C\c1ccc2c(c1)OCO2)NC1CC(=O)N(c2ccc(F)cc2)C1 (centres undefined)	1%	/	24%	-2%	4%[59 µM]
Cc1ccc(CNC(=O)CSCc2cccc(F)c2)cc1	/	/	-6%	50µM*	-22%
COc1ccc(C(=O)N2CCCCCC2)cc1OC1CCN(C(C)=O)CC1	-5%	/	33%	10%	7%
COc1ccc(N2CCN(C(=O)c3cc4c(-c5ccc(Cl)cc5)nn(C)c4s3)CC2)cc1	10µM*	/	-1%	?	35µM*
CCOc1cc(/C=C2\SC(=S)N(NC(=O)c3cccnc3)C2=O)ccc1O	10µM*	-23%	?	-35%	10%[12.7 µM]
CCc1ccccc1NC(=O)C(=O)NCC(c1cccnc1)N1CCc2ccccc21 (centres undefined)	0%	/	20%	-1%	-5%[59 µM]
Cn1cc(P(=O)(c2ccccc2)c2ccccc2)c2ccccc21	/	/	/	-15%	/
CC(C)CNCC(=O)N1c2ccccc2Sc2ccccc21	?	8%	?	11µM*	35µM*
Cc1ccc(Cl)c(OC(=O)c2ccc(N3CCOCC3)c([N+](=O)[O-])c2)c1	?	-29%	?	?	28µM*
